Anthrax LF inh2 = inhibitors of Bacillus anthracis lethal factor protease. P15917. multiplex microsphere protease cleavage assay, LF. inhibition, % at 10 µM. actives 0.12% (n = 360,000). AID 588501
Bead autofluor = compound fluorescence in toxin protease inhibitor counterscreen; compound autofluorescence counterscreen, microsphere flow cytometry; stronger effect = higher value; fluorescence intensity (no concentration beside the values); actives 3.1% (n = 360,000); in the data active means fluorescence intensity above about 16000; inconclusive means no clear call, values can overlap the other calls
MazEF act = activators of E. coli MazEF toxin-antitoxin RNase. AID 504720. FAM/BHQ RNA-DNA oligo cleavage fluorescence, 5 h. actives 0.32% (n = 350,000). activation, % at 20 µM; in the data active means activation above about 50%
BoNT A protease = blocks Botulinum neurotoxin A light chain protease. multiplex microsphere protease substrate cleavage, flow cytometry. inhibition, % at 10 µM. actives 0.17% (n = 360,000). AID 588499
BoNT F protease = BoNT F light chain protease inhibition; AID 588497; inhibition, % at 10 µM; actives 0.22% (n = 360,000); Multiplex microsphere protease cleavage assay, flow cytometry; in the data active means inhibition above about 35%, passing the limit was not always enough; inconclusive means no clear call, values can overlap the other calls
VHR inh abs = blocks human VHR1 dual specificity phosphatase | inhibition, % at 13.3 µM | actives 0.52% (n = 290,000) | recombinant VHR phosphatase, pNPP absorbance | AID 1654; in the data active means inhibition above about 50%
Large screens that a line does not name were inactive. The list is not random: actives were taken first. Their share in the collection is about 4.1%. Unless noted, no stated cut-off is given here; in the data, active means inhibition above about 30%; inconclusive means no clear call, values can overlap the other calls; inactive means below that.

O=c1[nH]c(SCc2ccc(Cl)cc2)nc2c1CCC2	BoNT F protease inconclusive
O=C(CSc1nnc(-c2ccccc2)c(-c2ccccc2)n1)NCc1ccco1	none
COC(=O)Cc1nnc(NC(=O)C(C)C)s1	none
CC(=O)Nc1ccc(C(=O)OCC(=O)NCc2ccc3c(c2)OCO3)cc1	none (no result: VHR inh abs)
Cc1nc(NC(=O)CSc2nnc(C3CC3)n2C)sc1C	none
Cc1ccc(NC(=O)c2c(C(F)(F)F)nn(C)c2SCc2cccc(C(F)(F)F)c2)cc1C	Bead autofluor 16554
CC(C)CC(=O)Nc1cccc(-c2nc3ccccc3o2)c1	Bead autofluor 23031
N#CCC1c2ccccc2CCN1C(=O)Nc1cccc(Cl)c1 (configuration not stated)	Bead autofluor 23621
Cc1ccc(N2CC(C(=O)N3CCC(C(=O)NCCCOC(C)C)CC3)CC2=O)cc1 (configuration not stated)	none
CCCCNS(=O)(=O)c1ccc(NC(=O)c2c(-c3ccccc3Cl)noc2C)cc1	Bead autofluor 19198
CCCN(CCC)C(=O)CC(c1ccccc1)c1ccc(C)cc1O (configuration not stated)	Bead autofluor 22025
O=C(C1CCN(S(=O)(=O)c2cccc3cccnc23)CC1)N1CCc2ccccc21	VHR inh abs 55
Oc1ccc(-c2nc3ccccn3c2NCc2ccc3c(c2)OCO3)cc1	none
CCCCC(=O)Nc1cccc(NC(=O)c2ccccc2Br)c1	Bead autofluor 20490
COc1ccc(CN2CCC(=O)NC2=O)cc1	Bead autofluor 25338
CCCc1nc(C)cc(N2CCN(c3ccccc3)CC2)n1	none
CSc1ccc(NC(=O)CC(C)=O)cc1	Bead autofluor 22536
Cc1ccc(CC(=O)Nc2cccc(C(=O)Nc3c(C)n(C)n(-c4ccccc4)c3=O)c2)cc1C	none (no result: VHR inh abs)
Cc1ccc2nc(C(F)(F)F)c(C#N)c(N)c2c1	Bead autofluor 23566, BoNT A protease inconclusive
Cc1c(C(=O)O)oc2c1/C(=N\O)CCC2	none
Fc1ccccc1NC(=S)NCCc1cccc(Cl)c1	none
O=C(OCC(=O)N1CCN(c2ccccc2)CC1)c1cccc(Cl)c1	Bead autofluor 23047, BoNT A protease inconclusive
O=C(N/N=C/c1c(O)ccc2ccccc12)c1ccc(Br)o1	VHR inh abs 57
C=CCn1c(SCC(N)=O)nnc1-c1cc(Br)ccc1O	Bead autofluor 21322, BoNT A protease inconclusive
COc1ccc(/C=C/C(=O)NNC(=O)c2ccncc2)c(OC)c1	none (no result: VHR inh abs)
CC(=C/c1ccco1)/C=N/NC(=O)Cc1cccn1C	none
COc1ccc(C(=O)NCCCOc2cccnc2)cc1OC1CCN(C(C)=O)CC1	none
CCOc1cc(S(=O)(=O)NCc2ccccc2)c(OCC)cc1-n1cnnn1	Bead autofluor 21889, BoNT A protease inconclusive (no result: VHR inh abs)
CCc1ccc(NC(=O)COC(=O)CC2CCCC2)cc1	none (no result: VHR inh abs)
CC(C)CCNC(=O)c1ccc(CS(=O)(=O)Cc2ccccc2F)o1	none
CCC1CCCCN1CCCNC(=O)c1ccc2nc(N3CCC(C)CC3)sc2c1 (configuration not stated)	VHR inh abs 51
O=C(O)c1ccc2cc[nH]c2c1	VHR inh abs 54
COc1ccc(S(=O)(=O)N2CCOCC2)cc1NC(=O)/C=C/c1ccccc1	none (no result: VHR inh abs)
COc1cc(CNc2ncnc3c2ncn3[C@H]2CN(Cc3cc(OC)c(OC)c(OC)c3)C[C@@H](CO)O2)cc(OC)c1OC	none (no result: MazEF act, VHR inh abs)
Cc1ccc(C)c(NC(=O)c2ccc(N(C)S(C)(=O)=O)cc2)c1	Bead autofluor 20420
CC(C)(C)c1ccc(S(=O)(=O)N2CCC(NC(=O)c3ccco3)CC2)cc1	none
Cn1c(-c2ccccc2)c(C=O)c2ccccc21	none
CCOc1ccc(C)cc1S(=O)(=O)N1CCCCC1	Bead autofluor 21517, BoNT A protease inconclusive
CNC(=O)COC(=O)c1cc2c(C)nn(-c3ccc(F)cc3)c2s1	Bead autofluor 16925
COc1ccc(Cn2c(=N)c(C(=O)NC3CCCCC3)cc3c(=O)n4ccccc4nc32)cc1	none
CCCCOc1ccc(CN(C)c2ncnc(N)n2)cc1	Bead autofluor 22920, BoNT A protease inconclusive
O=C(NCc1ccccc1)C1CCN(S(=O)(=O)c2ccc(N3CCCC3=O)cc2)CC1	VHR inh abs 52
COc1cccc(C(=O)N(CN2CCCC2=O)c2cccc(Cl)c2)c1	none
C=CCNC(=O)c1ccc(N(Cc2ccc(Cl)cc2)S(C)(=O)=O)cc1	BoNT F protease 39
CCC(C)[C@H](NC(=O)NCC1CCCO1)C(=O)OC (some centres not stated)	Bead autofluor 24826
CCOc1ccc(C(=O)Nc2cnn(Cc3ccc(Cl)c(Cl)c3)c2)cc1	Bead autofluor 16229
C=CCn1c(SCc2ccc(C#N)cc2)nnc1-c1ccccc1	Bead autofluor 22580
c1ccc2c(c1)oc1c(Nc3ccc4c(c3)OCCO4)ncnc12	Bead autofluor 19956
CCc1nn(CCCC(=O)N2CCN(c3ccc(OC)cc3)CC2)c(=O)c2cc3occc3n12	VHR inh abs 56.8
CCc1nnc(NC(=O)Nc2ccc(OC)cc2)s1	none
Cc1ccccc1C(=O)NC1CCN(CC(=O)Nc2ccccc2Cl)CC1	none
COC(=O)CSc1nnc(CNC(=O)c2ccc(S(=O)(=O)N3CCOCC3)cc2)n1C	none
CCOc1ccccc1N(C)C(=O)c1cn(C)c(=O)c2ccccc12	VHR inh abs 50.7
CC(C)CC(NC(=O)C1CCC(C)CC1)C(=O)NCCN1CCOCC1 (configuration not stated)	none
COc1cc(-c2noc(-c3cccc(Cl)c3)n2)cc(OC)c1OC	Bead autofluor 22311
COc1cc(/C=C2\C(=N)N3N=C(C)SC3=NC2=O)cc(OC)c1OCCOc1ccccc1C	BoNT F protease 55
Cc1cc(C)n2nc(CCCCc3nc4nc(C)cc(C)n4n3)nc2n1	none (no result: Anthrax LF inh2, Bead autofluor, MazEF act, BoNT A protease, BoNT F protease)
CN1CCN(S(=O)(=O)c2ccc3ccccc3c2)CC1	none
CCOCCCNC(=O)CCNC(=O)c1cc(OC)c(OC)c(OC)c1	Bead autofluor 20238
COCC(=O)Nc1nc2n(n1)C(c1ccccc1Cl)CC(c1ccc(OC)cc1)N2 (configuration not stated)	Bead autofluor 20336
COc1ccc(NC(=O)COC(=O)c2cc(=O)c3ccccc3o2)cc1OC	none (no result: VHR inh abs)
Cc1cc(C(=O)N2CCN(c3ccccc3Cl)CC2)c(C)o1	none (no result: VHR inh abs)
